Hits are enriched below; roughly 3.9% of the tested compounds scored in any of these assays.
GALK inhibitor: galactokinase (human) inhibition. Potency, µM (series often up to 57.5 µM), usual class: inhibitors. AID 1868. Purified GALK, Kinase-Glo residual ATP luminescence. actives 0.007% (n = 270,000). P51570
Target sequence (P51570 whole entry, looked up): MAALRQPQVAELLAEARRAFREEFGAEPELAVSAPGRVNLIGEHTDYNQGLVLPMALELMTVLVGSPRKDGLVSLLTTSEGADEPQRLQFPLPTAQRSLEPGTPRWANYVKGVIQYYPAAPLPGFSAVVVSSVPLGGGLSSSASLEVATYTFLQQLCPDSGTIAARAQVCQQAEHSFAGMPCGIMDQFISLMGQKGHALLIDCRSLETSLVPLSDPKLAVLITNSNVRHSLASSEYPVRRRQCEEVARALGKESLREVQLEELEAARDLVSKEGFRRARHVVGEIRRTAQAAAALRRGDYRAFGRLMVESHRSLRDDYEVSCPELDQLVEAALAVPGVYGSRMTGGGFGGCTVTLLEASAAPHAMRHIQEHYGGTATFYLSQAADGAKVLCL
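Kinase-Glo Plus luminescence measured ATP left after a 1 h room-temperature reaction. The reaction used 5 nM GALK, 100 uM galactose and 35 uM ATP at pH 8.0 (20 mM HEPES, 5 mM MgCl2, 60 mM NaCl, 1 mM DTT, 0.01% BSA).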
USP2a block: blocks human ubiquitin-specific protease USP2a; USP2 core, Ub-CHOP2 coupled fluorogenic reporter, 485/531; Potency, µM (doses to about 38.3 µM), hits mostly inhibitors; actives 0.01% (n = 330,000); AID 463254
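Deubiquitinase activity read as fluorescence (485/531 nm) after Ub-CHOP2 cleavage activates the enterokinase reporter on its substrate; USP2 core 10nM, Ub-CHOP2 and substrate 25nM each, 30min compound preincubation then 60min RT; data normalized to NEM, curves fitted.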
D1 PAM: potentiators of human D1 dopamine receptor; actives 0.036% (n = 360,000); potentiation, % at 10 µM; HEK293 TREx D1 cells, calcium flux, dopamine EC20 potentiation; P21728; in the data active = potentiation above about 30%
D1 ag: human D1 receptor agonism; HEK293 T-REx D1 cells, calcium flux, agonist mode; P21728; actives 1% (n = 360,000); activation, % at 2 µM; in the data active = activation above about 30%
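Tetracycline-induced HEK293 TREx D1 cells, force-coupled to calcium signalling, were dye-loaded with a no-wash calcium kit. Compound was pin-added after a 10 s baseline. Fluorescence was read kinetically at 1 cycle/s for 180 s, with calcium rises flagged as agonism.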
D1 antag: blocks dopamine activation of the human D1 receptor | HEK293 TREx D1 cells, calcium flux, dopamine EC80; stronger effect = lower value | actives 3.2% (n = 360,000) | activity change, negative = inhibition, % at 10 µM | P21728 | AID 504652; in the data active = activity change below about -30%
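Allosteric or orthosteric antagonism assessed as attenuation of the calcium response to EC80 dopamine, added 180 s after compound, in induced HEK293 Trex D1 cells loaded with no-wash calcium dye.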
Eya2 inh: blocks the phosphatase activity of human Eya2. O00167. Potency, µM (series often up to 76.9 µM), hits mostly inhibitors. actives 0.006% (n = 330,000). AID 488837. recombinant Eya2, OMFP fluorescence dephosphorylation (OMFP is methylfluorescein phosphate)
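Eya2 protein (added as 0.2 uM solution) was preincubated with compound for 10 min at ambient temperature in 50 mM HEPES pH 7.5, 50 mM NaCl, 5 uM MgCl2, 0.05% BSA, 1 mM DTT. OMFP (added at 50 uM) then reacted 10 min; fluorescence read at 485/525 nm.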
Large screens that a line does not name were inactive; ! = a repeat was not active. Unless noted, calls come from the whole dose curve; as a rule, active = well fitted inhibition curve with a large enough effect; inconclusive = small, poorly fitted or top-dose-only effect, or effect the other way; inactive = flat fitted curve, though single readings scatter.

CCC1CN(C(=O)C2CCN(S(=O)(=O)c3c(C)noc3/C=C/c3ccc(C)cc3)CC2)c2cc(C)ccc2O1 (configuration not stated)	none (no result: GALK inhibitor, USP2a block, Eya2 inh)
OCC1O[C@H]([S-])[C@H](O)[C@@H](O)[C@@H]1O.[Au+] (some centres not stated)	none (no result: GALK inhibitor, USP2a block, D1 PAM, D1 ag, D1 antag)
CN1CCN(c2ccc(NC(=O)c3ccc4ccccc4c3)cc2)CC1	D1 antag -71
COc1ccc(N2CCN(CC(O)COc3ccccc3[N+](=O)[O-])CC2)cc1 (configuration not stated)	none
COc1cc(C2CC(=O)Nc3c2c(=O)[nH]c2nc4ccccc4n32)ccc1O (configuration not stated)	D1 antag -49 (no result: GALK inhibitor, USP2a block, Eya2 inh)
O=C(NCCCN1CCN(c2cccc(Cl)c2)CC1)Nc1ccccc1C(F)(F)F	D1 ag 32, D1 antag -55 (no result: GALK inhibitor, USP2a block, Eya2 inh)
COc1cccc(N2CCN(C(=O)c3ccc(N4C(=O)NC5CC4(C)Oc4ccccc45)cc3)CC2)c1 (configuration not stated)	Eya2 inh inconclusive
O=C(NCc1ccccc1Cl)c1ccc(CS(=O)(=O)c2ccc(Br)cc2)o1	D1 ag 45.7 (no result: GALK inhibitor, USP2a block, Eya2 inh)
CC1CCc2c(sc(NC(=O)CSc3ncn[nH]3)c2C#N)C1 (configuration not stated)	none
CCCCNc1nc2c(c(=O)n(Cc3ccc(Cl)cc3)c(=O)n2C)n1C	none (no result: GALK inhibitor, USP2a block, Eya2 inh)
O=C(Cc1ccccc1)Nc1cccc(N2CCCC2)c1	USP2a block inconclusive, D1 antag -35
COc1ccc(OC(C)C(=O)NCc2nc(-c3cccc(C)c3)no2)cc1 (configuration not stated)	none (no result: GALK inhibitor, USP2a block, Eya2 inh)
CCOC(=O)c1ccc(CN(Cc2ccccc2C)S(=O)(=O)c2ccc(F)c(C(=O)Nc3cccc(OC)c3)c2)cc1	none (no result: GALK inhibitor, USP2a block, Eya2 inh)
O=S(=O)(c1ccc2c(c1)OCCO2)N1CCN(S(=O)(=O)c2c(F)ccc(O)c2F)CC1	none (no result: GALK inhibitor, USP2a block, Eya2 inh)
COc1ccc(-c2c(C)nn3c(N4CCN(c5cc(Cl)ccc5C)CC4)cc(C)nc23)cc1OC	none (no result: GALK inhibitor, USP2a block, Eya2 inh)
Cc1c(C(=O)N2CCOCC2)sc(NC(=O)c2ccc3c(c2)OCO3)c1C#N	D1 antag -34
CCC(CC)C(=O)Nc1nnc(SCc2cc(=O)c3ccccc3[nH]2)s1	none (no result: GALK inhibitor, USP2a block, Eya2 inh)
COC(=O)c1[nH]c2ccc(Cl)cc2c1NC(=O)CCN1CCOCC1	D1 antag -37.8
Cc1ccc(C(OCC(O)CN2CCCCC2)c2ccccc2)cc1 (configuration not stated)	none
CCCn1c(N)c(N(CCOC)C(=O)c2ccccc2)c(=O)[nH]c1=O	D1 antag -36
O=C(CSc1nc(=O)n(CCN2CCOCC2)c2c1CCC2)Nc1ccc(Cl)c(Cl)c1	none (no result: GALK inhibitor, USP2a block, D1 antag, Eya2 inh)
CC(C)CCN1CCN(Cc2cccn2-c2cccnc2)CC1CCO (configuration not stated)	D1 ag 30
COc1ccccc1N1CCN(C(=O)CN2C(=O)COc3ccc(S(=O)(=O)N4CCC(C)CC4)cc32)CC1	none (no result: GALK inhibitor, USP2a block, Eya2 inh)
COC(=O)c1ccc(CSc2nc3c([nH]c4ccccc43)c(=O)n2-c2cccc(OC)c2)o1	D1 antag -62 (no result: GALK inhibitor, USP2a block, Eya2 inh)
COc1ccc(CN2CCNC(=O)C2CC(=O)N(C)CC2CCOCC2)cc1OC (configuration not stated)	none
CC(=O)Nc1ccc(OCc2nnc(-c3ccccc3)o2)cc1	D1 antag -48
O=C(COc1cc(Cl)c(Cl)cc1Cl)Nc1ccncc1	D1 antag -30
COc1ccc(NC(=O)C2=C(C)Nc3c(C(=O)Nc4ccc(C)cc4)cnn3C2c2cccc(Cl)c2)cc1 (configuration not stated)	none (no result: GALK inhibitor, USP2a block, Eya2 inh)
CN(CC1CCOCC1)C(=O)CC1C(=O)NCCN1Cc1cccc(C(F)(F)F)c1 (configuration not stated)	D1 antag -77 (no result: GALK inhibitor)
CC(C)CC(C(=O)NCc1ccc(F)cc1)N1Cc2ccccc2C1=O (configuration not stated)	none (no result: GALK inhibitor, USP2a block, Eya2 inh)
O=C1S/C(=C\c2ccc(N3CCOCC3)o2)C(=O)N1c1ccccc1	D1 ag 159
O=Cc1ccccc1OCCOc1ccc([N+](=O)[O-])cc1	D1 antag -31
CN1CCN(CCCNC(=O)c2cc3c(=O)n(C)c4ccccc4c3s2)CC1	none
COc1cccc(/C=N/NC(=O)CSc2cccc3cccnc23)c1	none
CCc1ccc(CN(Cc2ccco2)C(=O)c2cc(-c3ccc(Cl)cc3)on2)cc1	none (no result: GALK inhibitor, USP2a block, Eya2 inh)
NC(=O)C1CCN(C(=O)COc2ccc3ccccc3c2Br)CC1	D1 antag -64

Source: PubChem
